In PubChem BioAssay (EPA / NIEHS) one finds AC50 and outcome data, which are given here for 40 molecules.

Values joined by “and” are separate entries in the source; they are usually repeats but may differ in a detail not shown here. Equal entries are not always repeated. Active and inactive are the calls of the source. How the source made its calls: active means hit-call score of the fitted dose curve at least 0.9, where 1 is the maximum; inactive means score below 0.9.

The assay can be described thus: ATG_TCF_b_cat_CIS: Attagene CIS-FACTORIAL HepG2 Assay for human T-Cell-Factor with beta-catenin (TCF/b-cat) (AID 2282965). As to conditions: HepG2 TCF/beta-catenin cis-reporter transcription, actives raise or lower the signal. The procedure: ATG_CIS is a cell-based, multiplexed-readout assay that uses HepG2, a human liver cell line, with measurements taken at 24 hours after chemical dosing in a 24-well plate.ATG_TCF_b_cat_CIS is one of 52 assay component(s) measured or calculated from the ATG_CIS assay. It is designed to make measurements of mRNA induction, a form of inducible reporter, as detected with fluorescence intensity signals by Reverse transcription polymerase chain reaction (RT-PCR) and Capillary electrophoresis technology.Data from the assay component ATG_TCF_b_cat_CIS was analyzed into 1 assay endpoint. This assay endpoint, ATG_TCF_b_cat_CIS, was analyzed with bidirectional fitting relative to DMSO as the negative control and baseline of activity. Using a type of inducible reporter, measures of mRNA for gain or loss-of-signal activity can be used to understand the reporter gene at the transcription factor-level as they relate to the gene TCF7 and TCF7L2 and LEF1 and TCF7L1. Furthermore, this assay endpoint can be referred to as a primary readout, because this assay has produced multiple assay endpoints where this one serves a reporter gene function. To generalize the intended target to other relatable targets, this assay endpoint is annotated to the dna binding intended target family, where the subfamily is HMG box protein.
Human liver HepG2 cells are transiently transfected with multiple reporter transcription units (MRTUs) in 6-well plates using FuGene 6 reagent (Roche; 3 ml FuGene/1 mg DNA). The MRTU constructs are regulated by a cis-regulating element (promoter). […] A major difference between the CIS and TRANS system is that in CIS activities of endogenous TFs are measured, whereas the TRANS assay evaluates changes in activities of exogenous, chimeric NR-Gal4 proteins. […] At the end of 24 hour incubation, total RNA was isolated using TriZol reagent (Invitrogen). The isolated RNA is then reverse-transcribed using oligo(dT) primer and Mo-MLV reverse transcriptase (Invitrogen) with DNAse I (Ambion) treatment for 30 min. The one-tenth of the produced cDNA was amplified by PCR using Taq DNA polymerase (Invitrogen) and two reporter sequence-specific primers. The PCR products were fluorescently labeled by primer extension with 6-arboxyfluorescein (6-FAM) 5'-labeled reporter sequence-specific primer (2 min at 95 C, 20 s at 68 C and 10 min at 72 C) and these products were digested with 5U of HpaI (New England Biolabs) for 2h at 37 C. The fragments were purified using Qiaquick PCR columns (Qiagen), analyzed on an ABI 3130xL genetic analyzer (Applied Biosystems) with peak positions identified by using a set of X-rhodamine (ROX)-labeled MapMarker1000 molecular weight standards (BioVentures). The raw capillary electrophoresis data was processed using Attagraph software (Attagene).
Take `C/C=C/C(=O)C1=C(C)CCCC1(C)C`: the AC50 was 62.7 µM (active). Consider `COC(O)c1ccccc1` (stereo not given), for which the outcome was inactive. On to `FC(F)(F)N1C(F)(F)C(F)(F)OC(F)(F)C1(F)F`, for which the result was inactive. Consider `N=C(N)c1ccc(OCCCCCOc2ccc(C(=N)N)cc2)cc1`, for which the AC50 is 36.6 µM (active). In the case of `Nc1cc(Cl)c(-c2cc(Cl)c(N)cc2Cl)cc1Cl`, the molecule was classed as inactive.

With `O=C(c1cc(O)c(O)c(O)c1)c1ccc(O)c(O)c1O`, the outcome was inactive. For the molecule `CCCCC=O`, the outcome was inactive. Take `COc1cc([N+](=O)[O-])ccc1N`: the outcome was inactive.

On to `CCCCCCCCCCCCCCCC(=O)OC`, for which the molecule was classed as inactive.

For the molecule `Clc1ccc(Nc2nnc(Cc3ccncc3)c3ccccc23)cc1`, the AC50 was 11 µM (active). On to `Cc1cc(C(=C2C=CC(=Nc3ccc(S(=O)(=O)O)cc3)C=C2)c2ccc(Nc3ccc(S(=O)(=O)O)cc3)cc2)cc(S(=O)(=O)O)c1N`, for which the result was inactive. On the same count and under the same terms, then `O=C(O)CCC(F)(F)C(F)(F)C(F)(F)C(F)(F)C(F)(F)C(F)(F)F`, with “inactive”; and `CCOC(OCC)C(=O)c1ccccc1`, with “inactive”; and `O=S(=O)(O)c1ccccc1`, with “inactive”. With `c1cc[nH]c1`, the molecule was called inactive. Regarding `O=C(O)C(F)(F)OC(F)(F)C(F)(F)OC(F)(F)C(F)(F)OC(F)(F)C(F)(F)C(F)(F)C(F)(F)F`, the AC50 was 25.9 µM (active) and 24.4 µM (active).

`CCC(=O)C=Cc1ccc(OC)cc1`: the call was inactive. As for `COC(=O)C(F)(F)C(F)(F)C(F)(F)F`, the result was inactive. Consider `O=C(Nc1ccc(Cl)c(Cl)c1)c1cc(Cl)cc(Cl)c1O`, for which the AC50 was 33.4 µM (active). With `CC1COCc2cc3c(cc21)C(C)(C)C(C)C3(C)C` (stereo not given), the call was inactive. Same read-out and setting: to `C[C@]12CC[C@@H]3c4ccc(O)cc4CC[C@H]3[C@@H]1C[C@@H](O)[C@@H]2O` belongs “inactive”; to `CCN(CCC#N)c1ccccc1`, “inactive”; to `COc1cccc(O)c1`, “inactive”. In the case of `CCOC(=O)CN[C@@H](C(=O)N1CC[C@H]1C(=O)NCc1ccc(/C(N)=N/O)cc1)C1CCCCC1`, the outcome was inactive.

In the case of `Cc1ccc(S(=O)(=O)O)cc1`, the outcome was inactive. On to `Cc1ccc(C)c(S(=O)(=O)O)c1`, for which the outcome was inactive.

As to `CCCCCCCCCCCC[N+](C)(C)Cc1ccccc1`, the outcome was inactive. `CCOC(=O)c1nc(C(Cl)(Cl)Cl)n(-c2ccc(Cl)cc2Cl)n1`: the molecule was called inactive. The same measure, in the same setting: to `C=CC(=O)OCCN(CC)CC` belongs “inactive”. Same read-out and setting: to `CCCCc1oc2ccccc2c1C(=O)c1cc(I)c(OCCN(CC)CC)c(I)c1` belongs “inactive”; to `CCO[Si](CCC1CCC2OC2C1)(OCC)OCC` (stereo not given), “inactive”; to `CCc1cccc(CC)c1NC(=O)C(=O)O`, “inactive”.

As to `CCO[Si](C)(C)OCC`, the molecule was called inactive. On to `Cc1[nH]nc2c1N=C(c1ccccc1Cl)c1cc([N+](=O)[O-])ccc1N2`, for which the AC50 was 3.71 µM (active). As to `FC1(F)C=CC(F)(F)C1(F)F`, the call was inactive. The same measure, in the same setting: then `CCCCCCCC(OC)OC`, with “inactive”; and `O=C1OC2(c3ccccc31)c1cc(I)c(O)c(I)c1Oc1c2cc(I)c(O)c1I`, with “inactive”; and `O=C1c2ccc(O)c(O)c2C(=O)c2c(O)ccc(O)c21`, with “inactive”. `OCC1CCC(CO)CC1` (stereo not given): the outcome was inactive. On the same count and under the same terms, then `CCOC=O`, with “inactive”.

In general, AC50 refers to the concentration at which the activity in the assay is half-maximal.
